Experimental data taken from the supplement of paper PMC8728848.
The entries come from a sample that favours the strongest signals as a whole.

How the values were obtained:
Experiment in all cases: glycan array binding signal (z-score within array); higher = stronger binding
Conditions in all cases: glycan notation: IUPAC condensed, linker removed
[1] = biological target: Kdn(a2-3)Gal(b1-4)[Fuc(a1-3)]GlcNAc
Procedure, shortened: (§1)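 The binding signal is a Z-score computed within each array. Data were drawn from 3228 arrays in the Consortium for Functional Glycomics database, restricted to those with a known protein sequence. Scores were averaged over arrays of the same protein sequence at different concentrations or buffers, and over linkers, and negative values can be taken as non-binding.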

Kdn(a2-6)Gal(b1-4)GlcNAc = biological target: Kdn(a2-6)Gal(b1-4)GlcNAc
Procedure, shortened: as §1

Man(b1-4)GlcNAc = biological target: Man(b1-4)GlcNAc
Procedure, shortened: as §1

Neu5Ac(a2-3)Gal = biological target: Neu5Ac(a2-3)Gal
Procedure, shortened: as §1

[2] = biological target: Neu5Ac(a2-3)Gal(b1-4)GlcNAc(b1-2)Man(a1-3)[GlcNAc(b1-4)][Neu5Ac(a2-3)Gal(b1-4)GlcNAc(b1-2)Man(a1-6)]Man(b1-4)GlcNAc(b1-4)GlcNAc
Procedure, shortened: as §1

[3] = biological target: Neu5Ac(a2-3)Gal(b1-4)GlcNAc(b1-3)Gal(b1-4)GlcNAc(b1-6)[Gal(b1-3)]GalNAc
Procedure, shortened: as §1

[4] = biological target: Neu5Ac(a2-3)Gal(b1-4)GlcNAc(b1-3)GalNAc
Procedure, shortened: as §1

[5] = biological target: Neu5Ac(a2-3)Gal(b1-4)[Fuc(a1-3)]GlcNAc(b1-3)Gal
Procedure, shortened: as §1

Neu5Ac(a2-3)GalNAc = biological target: Neu5Ac(a2-3)GalNAc
Procedure, shortened: as §1

[6] = biological target: Neu5Ac(a2-6)Gal(b1-4)GlcNAc(b1-2)Man(a1-3)[Neu5Ac(a2-3)Gal(b1-4)GlcNAc(b1-2)Man(a1-6)]Man(b1-4)GlcNAc(b1-4)GlcNAc
Procedure, shortened: as §1

Neu5Ac(a2-6)GalNAc = biological target: Neu5Ac(a2-6)GalNAc
Procedure, shortened: as §1

[7] = biological target: Neu5Ac(a2-8)Neu5Ac(a2-3)Gal(b1-3)GalNAc(b1-4)[Neu5Ac(a2-3)]Gal(b1-4)Glc
Procedure, shortened: as §1

[8] = biological target: Neu5Ac(a2-8)Neu5Ac(a2-8)Neu5Ac(a2-8)Neu5Ac(a2-3)[GalNAc(b1-4)]Gal(b1-4)Glc
Procedure, shortened: as §1

[9] = biological target: Neu5Gc(a2-3)Gal(b1-4)GlcNAc
Procedure, shortened: as §1

B1: EULS2 M3 (Oryza sativa) (protein)
chain: MVYCRANPNYAMTARNGAVVLAPANPKDEYQHWIKDMRWSTSIKDEEGYPAFALVNKATGQAIKHSLGQSHPVRLVPYNPEVMDESVLWTESRDVGNGFRCIRMVNNIYLNFDAFHGDKYHGGVRDGTDIVLWKLCEGDSLRWKIQPYYILEQKLISEEDLNSAVDHHHHHH
For B1, the “glycan array binding signal (z-score)” value [1] was 0.28, the “glycan array binding signal (z-score)” value (Kdn(a2-6)Gal(b1-4)GlcNAc) was -0.599 and the “glycan array binding signal (z-score)” value (Man(b1-4)GlcNAc) was 0.117. For the same binder, the “glycan array binding signal (z-score)” value (Neu5Ac(a2-3)Gal) was -1.29, the “glycan array binding signal (z-score)” value [2] was -0.414 and the “glycan array binding signal (z-score)” value [3] was -0.345. The “glycan array binding signal (z-score)” value [4] was -0.286, the “glycan array binding signal (z-score)” value [5] was 0.557 and the “glycan array binding signal (z-score)” value (Neu5Ac(a2-3)GalNAc) was -0.085. The “glycan array binding signal (z-score)” value [6] was -0.391, the “glycan array binding signal (z-score)” value (Neu5Ac(a2-6)GalNAc) was -0.8 and the “glycan array binding signal (z-score)” value [7] was 1.61. The “glycan array binding signal (z-score)” value [8] was -0.424 and the “glycan array binding signal (z-score)” value [9] was 0.145.
